From PubChem
Sampled rows, rich in hits. Any-hit rate of the full collection: about 7.8%.
VACV mCherry inh: vaccinia inhibition (mCherry reporter); Vaccinia virus mCherry reporter infection, fluorescence; 310,000 tested, 0.63% active; Potency, µM (doses to about 36.5 µM), for the others: at the highest dose activity change, negative = inhibition, actives largely listed as inhibitors; calls by dose curve; tested in A549 cells; note: potency is the fitted concentration of half-maximal effect; nearly all actives have a fitted effect of over 35% in size
HCV inhibitor: blocks hepatitis C virus; Huh7.5.1 HCVcc-Cre infection, luciferase reporter, 44 h; Potency, µM (doses to about 41.8 µM), for inactives: at the top dose activity change, negative = inhibition, actives largely listed as inhibitors; 340,000 tested, 3.4% active; AID 651820; active = well fitted inhibition curve with a large enough effect; inconclusive = small, poorly fitted or top-dose-only effect, or another doubt; inactive = no such curve, though single readings can be large or run the other way; note: potency is the fitted concentration of half-maximal effect
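Compounds are dispensed onto cells plated 4 h earlier at 1,000 per well, with HCVcc-Cre virus (about 0.5 moi) added next. Following 44 h of culture, luminescent signal is measured for 15 sec after 15 min with substrate at room temperature.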
Marburg entry inh: blocks Marburg virus binding to or entry into cells; Marburg virus pseudotyped entry inhibition, cell reporter; Potency, µM (series often up to 37.8 µM), inactives show at the highest dose activity change, negative = inhibition, hits mostly inhibitors; 300,000 tested, 1.8% active; AID 540276; calls by dose curve; tested in HEK293 cells; note: potency is the fitted concentration of half-maximal effect
VACV Venus inh: vaccinia inhibition (Venus reporter); Potency, µM (titrated, usually from 36.5 µM), for inactives: top-dose activity change, negative = inhibition, actives largely listed as inhibitors; Vaccinia virus Venus reporter expression, fluorescence; 330,000 tested, 0.46% active; calls by dose curve; tested in A549 cells; note: potency is the fitted concentration of half-maximal effect; nearly all actives have a fitted effect of over 30% in size
Lassa entry inh: blocks Lassa virus binding to or entry into cells | Lassa virus pseudotype entry inhibition, cell reporter | Potency, µM (top dose mostly 37.9 µM), without a hit: top-dose activity change, negative = inhibition, usual class: inhibitors | 300,000 tested, 1.2% active; calls by dose curve; tested in HEK293 cells; note: potency is the fitted concentration of half-maximal effect; nearly all actives have a fitted effect of over 50% in size
HCMV inh: human cytomegalovirus inhibition; HFF cells, HCMV-luciferase reporter, 72 h; hits give low values; activity change, negative = inhibition, % at 57.5 µM; 410,000 tested, 4.5% active; in the data active = activity change below about -60%; inconclusive = no clear call, values can overlap the other calls; inactive = above about -39%
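Two-dose cell screen: HFF monolayers treated with compounds and infected with luciferase-expressing HCMV at 1 PFU/cell, 72 h at 37C, then lysed for luciferase measurement.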
Starred values were filed as active, the others as inactive; i = inactive; ? = inconclusive; / = no result given; ! = repeats disagree; [ ] = dose if it differs, or a comment. % is set by controls: 0 for no effect and ±100 for the full control effect.

SMILES | VACV mCherry inh | HCV inhibitor | Marburg entry inh | VACV Venus inh | Lassa entry inh | HCMV inh
CCCCN(CC)CCCNC(=O)c1sc2nc(C)cc(C)c2c1-n1cccc1 | -17.7% | / | -0.1%[46.1 µM] | -4.9% | 2.4%[46.1 µM] | 18.1
COc1ccc(OC)c(-c2csc(NC(=O)Cc3cccs3)n2)c1 | -5.6% | ? | -8.3% | -24.9% | 0.316µM* | 33.7
CCOC(=O)c1cc(-c2ccccc2)n(CC(=O)Nc2ccc(CC)cc2)c1C | -25.5% | / | / | -22.9% | -0.5%[46.1 µM] | 45.3
C/C(N)=C(/C#N)C(=O)COC(=O)Cc1coc2ccc3ccccc3c12 | -4.2% | -22.1% | ? | -1.7% | -7.5% | -68.3*
Cc1ccc2[nH]c(=O)c(CN(Cc3ccco3)S(=O)(=O)c3c(C)ccc4nsnc34)cc2c1 | -2.1% | 7.08µM*! | ? | -22.2% | ? | -3.1
COc1cccc(Nc2nc(-c3sc(C)nc3C)cs2)c1 | / | 5.01µM* | / | / | / | 10.0
O=[N+]([O-])c1cc(S(=O)(=O)NCCCN2CCOCC2)ccc1Cl | -23.1% | 10µM* | ? | -22.6% | ? | -34.6
CCc1c(C)sc(NC(=O)c2cc(-c3ccc(O)cc3)on2)c1C#N | i | ? | / | -10.4% | / | -60.9*
CCCCSCCCNC(=O)CN1C(=O)c2cccnc2Oc2ccc(Cl)cc21 | -4.7% | / | / | -0.8% | -0.1%[46.1 µM] | 0.0
O=C(CSc1nc2ccccc2c(=O)[nH]1)Nc1ccc([N+](=O)[O-])cc1 | ? | -21.5% | ? | 20µM* | ? | -30.8
CCN(CC)S(=O)(=O)c1ccc(N/N=C/c2cccnc2)nc1 | / | 0.3% | / | / | / | -23.1
CCC1CN2CCc3cc(OC)c(OC)cc3C2CC1CC1c2cc(OC)c(OC)cc2CCN1C(=O)C(Cc1c[nH]c2ccccc12)NC(=O)OC(C)(C)C (stereo not given) | -11.9% | 11.2µM* | ? | -25.8% | ? | ?
COc1ccc(-c2noc(C3CCCN(C(=O)Nc4ccccc4)C3)n2)cc1 (stereo not given) | / | ? | / | / | / | -22.4
S=c1[nH]nc(CN2CCCCC2)n1Cc1ccccc1 | i | 8.9% | 1.7%[46.1 µM] | -0.4% | ? | -81.9*
COc1ccc(-n2c(CN3CCN(c4ccc(F)cc4)CC3)nc3ccc([N+](=O)[O-])cc3c2=O)c(OC)c1 | -2.3% | -30.0% | -20.8%[46.1 µM] | -0.3% | ? | -92.4*
Oc1ccc(-c2nc3c4c(ncn3n2)-c2ccccc2CC42CCCC2)cc1 | -13.5% | ? | 0.5% | -6.2% | 8.6% | -65.5*
Cc1cccc(C)c1NC(=O)C(C1CC1)N1C(=O)C(=O)c2ccccc21 (stereo not given) | / | / | / | / | / | -7.0
COc1ccc(NS(=O)(=O)c2c(F)cc(F)c(Cl)c2F)cc1S(=O)(=O)N1CCCCC1 | 3.55µM* | 9.2% | 4.4% | 5.62µM* | 19.8% | -26.3
O=C(CN1N=C(C(F)(F)F)CC1(O)c1ccc([N+](=O)[O-])cc1)c1ccccc1 (stereo not given) | / | -8.7% | -8.0% | / | 4.1% | 10.4
CCCCOc1ccc(CNC(=O)c2cnc3sc(N4CCOCC4)nn3c2=O)cc1 | -11.2% | / | / | -5.7% | -0.3%[46.1 µM] | 12.8
COc1ccc(S(=O)(=O)N2CCC(Oc3ccc(-n4cnnn4)cc3)CC2)cc1 | -4.6% | / | -5.2%[46.1 µM] | -9.7% | 19.9%[46.1 µM] | -11.4
O=C1CCC[C@H]2[C@@H](Cc3ccccc3)[C@@H](NS(=O)(=O)c3ccc(Br)cc3)CC[C@]23CCCN13 | / | / | / | / | / | -16.7
O=C(CN1CCSC1=NCc1ccccc1)c1ccc(Cl)cc1 | -26.3% | 12.6µM* | -23.8% | -15.1% | 14.7% | -3.6
CCOC(=O)CSc1nc2ccccc2c(=O)n1CC | -16.4% | -26.7% | 1.4% | -6.7% | 0.7% | -10.2
COc1ccccc1NC(=O)c1ccc(NC(=O)CN2CCCC2)cc1 | i | ? | -6.9%[46.1 µM] | -22.2% | 12.2%[46.1 µM] | -29.2
SMILES | VACV mCherry inh | HCV inhibitor | Marburg entry inh | VACV Venus inh | Lassa entry inh | HCMV inh
Cc1ccnc(NC(=O)c2cccc(S(=O)(=O)N3CCN(c4ccc(F)cc4)CC3)c2)c1 | -27.8% | 10µM* | ? | -23.3% | 1.0%[46.1 µM] | -23.7
CCOc1ccccc1NC(=O)c1sc2nc(-c3ccc(OC)cc3)ccc2c1N | -21.6% | / | ? | -12.2% | ? | -94.9*
Cc1ccc(-c2c3c(nc4sc(C(N)=O)c(N)c24)CCCC3)o1 | -20.5% | -14.9% | -2.3% | -11.7% | -19.0% | -24.3
COCC(=O)Nc1c(C(=O)Nc2ccc3c(c2)OCCO3)oc2ccccc12 | -9.9% | ? | 11.2µM* | -8.9% | ? | 55.6
CCN(Cc1ccccc1)S(=O)(=O)c1cc(C(=O)NCC2CCCCC2)ccc1OC | -7.4% | ? | ? | ? | ? | -83.0*
CCOC(=O)c1ccc(Cl)c(NC(=O)c2ccc(-c3ccccc3)cc2)c1 | -9.5% | -4.0% | ? | -11.5% | 1.3% | 35.1
COc1ccc(/C(O)=C2\C(=O)C(=O)N(CCN3CCOCC3)[C@H]2c2ccccn2)cc1 | / | / | 2.0%[46.1 µM] | / | / | /
Cc1ccc2cc(CN(Cc3ccc(F)cc3)Cc3nnnn3C3CCCC3)c(=O)[nH]c2c1 | ? | 14.0% | 14.6µM*! | -21.7% | -21.2% | 24.7
CC(=O)Nc1ccc(N/C=C/C(=O)c2ccc(C)o2)cc1 | -12.3% | 17.2% | ? | -13.1% | 20.3% | -27.2
COCCNC(=O)CN1C(=O)CCn2nc(-c3cn(C)c4ccccc34)cc21 | i | / | / | -0.6% | 26.8%[46.1 µM] | 8.9
COc1ccc(OCC(=O)Nc2ccc(OC)c(S(=O)(=O)N3CCCCC3)c2)cc1 | ? | 10µM* | ? | ? | ? | -25.4
O=C(c1ccc(F)cc1)c1cn(Cc2ccccc2F)c2cc3c(cc2c1=O)OCCO3 | -12.6% | / | -10.0%[46.1 µM] | -9.4% | -7.0%[46.1 µM] | -36.6
Cc1cc(C(=O)C(C)OC(=O)c2ccc(NC(=O)CC#N)cc2)c(C)n1-c1ccc(OC(F)F)cc1 (stereo not given) | -9.6% | ? | ? | ? | 14.1µM* | ?
O=C1N(Cc2ccccc2C(F)(F)F)c2ccccc2[C@@]12O[C@H](COc1ccccc1)CC1=C2CCC1 | / | / | -23.5%[14.2 µM] | / | / | /
CC(C)S(=O)(=O)c1csc(C(=O)Nc2ccc(F)cc2)c1N | ? | 3.16µM* | ? | -20.8% | ? | 72.0
CCOc1cccc(-c2nn(-c3ccccc3)cc2/C=C(/C#N)C(=O)NCCCn2ccnc2)c1 | ? | 17.8µM* | ? | ? | ? | ?
CCC(=O)Nc1nc(C)c(-c2csc(Nc3ccccn3)n2)s1 | ? | 11.2µM* | ? | -23.0% | ? | 178.1
CC(=O)c1ccc(NC(=O)Nc2ccccc2)cc1 | -12.2% | -4.1% | ? | -7.1% | 8.2µM* | 88.7
CCOC(=O)C1(CCc2ccccc2)CCN(C2CCSCC2)CC1 | -3.0% | 7.7% | 10µM* | -10.3% | ? | -26.7
O=C(Nc1ccc(Oc2ccc(Cl)cc2)c(Cl)c1)c1cc(I)cc(I)c1O | -18.5% | 31.6µM* | / | ? | / | ?
Cc1ccc(NS(=O)(=O)c2ccc3nc(-c4ccccc4)[nH]c3c2)c(Cl)c1 | ? | / | -2.2%[46.1 µM] | -17.0% | -8.0%[46.1 µM] | -15.7
O=C(NC1CC1)c1ccc2c(c1)N(Cc1ccc(Cl)cc1)CCS2 | / | 22.4µM* | / | / | / | ?
